# Pf growth 96h: P. falciparum growth inhibition at 96 hours; P. falciparum luciferase reporter growth, 96 h; Potency, µM (top dose mostly 28.7 µM), without a hit: top-dose activity change, negative = inhibition, usual class: inhibitors; hit rate 6.9% among 320,000; AID 504834; note: potency is the fitted concentration of half-maximal effect
#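 Infected RBCs, 2% Hct / 0.05% parasitemia final; luciferase-reporter P. falciparum; cpd 96 h, 37 C, 5% CO2; luciferase detection reagent; luminescence.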
# Marburg entry inh: inhibitors of Marburg virus binding or cell entry; Potency, µM (top dose mostly 37.8 µM), for inactives: at the highest dose activity change, negative = inhibition, actives largely listed as inhibitors; AID 540276; hit rate 1.8% among 300,000; Marburg virus pseudotyped entry inhibition, cell reporter; calls by dose curve; tested in HEK293 cells; note: potency is the fitted concentration of half-maximal effect
# HCV inhibitor: inhibitors of hepatitis C virus infection; Huh7.5.1 HCVcc-Cre infection, luciferase reporter, 44 h; Potency, µM (titrated, usually from 41.8 µM), without a hit: top-dose activity change, negative = inhibition, most hits filed as inhibitors; hit rate 3.4% among 340,000; note: potency is the fitted concentration of half-maximal effect
#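 After 44 h co-culture of compound, cells and HCVcc-Cre (~0.5 moi), substrate is added for 15 min at room temperature and luciferase measured over 15 sec. Cells were seeded at 1,000/well and pre-cultured 4 h.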
# HCMV antiviral: inhibitors of human cytomegalovirus. HFF cells, HCMV-luciferase reporter, 72 h; stronger effect = lower value. activity change, negative = inhibition, % at 57.5 µM. hit rate 4.5% among 410,000. AID 1259415; in the data active = activity change below about -60%; inconclusive = no clear call, values can overlap the other calls; inactive = above about -39%
#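 Two-dose cell screen: HFF monolayers treated with compounds and infected with luciferase-expressing HCMV at 1 PFU/cell, 72 h at 37C, then lysed for luciferase measurement.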
# Lassa entry inh: blocks Lassa virus binding to or entry into cells; Lassa virus pseudotype entry inhibition, cell reporter; Potency, µM (doses to about 37.9 µM), for the others: top-dose activity change, negative = inhibition, most hits filed as inhibitors; hit rate 1.2% among 300,000; AID 540256; calls by dose curve; tested in HEK293 cells; note: potency is the fitted concentration of half-maximal effect; nearly all actives have a fitted effect of over 50% in size
# Pf growth 48h: P. falciparum growth inhibition at 48 hours (one generation) | P. falciparum luciferase growth in erythrocytes, 48 h | Potency, µM (titrated, usually from 28.7 µM), inactives show at the highest dose activity change, negative = inhibition, most hits filed as inhibitors | hit rate 5.9% among 310,000 | AID 504832; note: potency is the fitted concentration of half-maximal effect
#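 Cell-based growth assay: transgenic P. falciparum expressing firefly luciferase, cultured in red cells within RPMI 1640 containing 0.5% w/v Albumax, 24 mM bicarbonate and gentamycin. A drop in luciferase activity indicates inhibition.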
# * marks the source's active call; other numbers are inactive results; ? = inconclusive; · = no result shown; [ ] = dose if it differs, or a comment. Rows were chosen to be rich in hits. Some 14% of all compounds tested hit in one or more screens of this group. Unless noted, calls come from the whole dose curve; as a rule, active = well fitted inhibition curve with a large enough effect; inconclusive = small, poorly fitted or top-dose-only effect, or another doubt; inactive = no such curve, though single readings can be large or run the other way. % is set by controls: 0 for no effect and ±100 for the full control effect.
SMILES,Pf growth 96h,Marburg entry inh,HCV inhibitor,HCMV antiviral,Lassa entry inh,Pf growth 48h
O=c1c2ccccc2c(-c2ccccc2)nn1-c1cc(Cl)ccc1[N+](=O)[O-],?,-26.7%,?,?,-12.4%,8.28µM*
CCOC(=O)Cc1c(C)nc2cc(C)nn2c1C,13.1µM*,?,0.4%,12.0,26.0%,-0.8%
Cc1cc(C)cc(Cn2ncc(Cl)c(Cl)c2=O)c1,-26.7%,11.2µM*,?,-84.1*,?,12.2%
Cc1ccc(C(O)(c2ccccc2)c2ccccc2C(C)N(C)C)c(C)c1 (stereo not drawn),?,5.8µM*,?,?,8.2µM*,?
COC(=O)c1[nH]c2cc(OC)ccc2c1NC(=O)CCN1CCCC(C)(C)C1,1.65µM*,10.3%,?,-19.5,24.2%,1.3%
Cc1ccc(/C=C/C(=O)OCC(=O)NC(=O)NCc2ccco2)cc1,4.4%,·,-6.2%,?,·,-17.4%
COC(=O)c1ccc2cc(C)cc(C)c2n1,·,·,·,12.9,·,·
Cn1c(Cn2c(=O)sc3ccccc32)nnc1SCc1ccccc1F,11.7µM*,2.0%,-7.8%,1.3,·,·
COc1cc(NC(=O)C2=C(N3CCOCC3)/C(=C\c3ccc(N(C)C)cc3)CCC2)cc(OC)c1OC,?,?,6.31µM*,-90.6*,?,14.7µM*
COC(=O)c1sc(NC(=O)c2ccc([N+](=O)[O-])o2)c(C#N)c1C,?,6.5%,11.2µM*,0.0,·,45.2%
COc1ccc(C(=O)NC(C)c2cccnc2)cc1S(=O)(=O)N(C)Cc1ccccc1 (stereo not drawn),·,·,?,-34.9,·,·
O=C(CCN1CCN(c2ccccc2F)CC1)Nc1ccccc1F,-8.2%,-13.0%,-11.2%,-2.1,-0.4%,27.2%
COc1ccc2c(CC(=O)Nc3ccc(OC)c(NS(=O)(=O)c4ccc(F)cc4)c3)coc2c1,14.7µM*,?,?,-21.2,?,?
CCC(CO)Oc1cc(NCc2cccc(O)c2)c2ncn(C(C)C)c2c1 (stereo not drawn),·,·,?,33.3,·,·
CN(Cc1ccccc1N1CCCC1)C(=O)c1cc2ccccc2o1,·,?,?,61.2,-0.7%[46.1 µM],·
CCOC(=O)C1CCN(C2=NC(=O)/C(=C/c3ccc(O)cc3)S2)CC1,7.9%,20.2%[46.1 µM],-2.4%,·,1.2%[46.1 µM],5.1%[0.00184 µM]
CCN1/C(=C/c2ccc3cc(C)ccc3[n+]2CC)Sc2ccc3sccc3c21,·,·,3.55µM*,·,·,·
Cc1ccc(C(=O)NNc2cc(N3CCCC3)nc(N3CCCC3)n2)cc1,-7.6%,-11.5%,?,·,?,4.65µM*
Cc1nn(-c2ccccc2)c(C)c1C(=O)OCC(=O)NC(=O)NC1CCCC1,33.2%,-19.6%,8.91µM*,-18.9,-16.3%,-28.6%
CN(C(=O)c1ccco1)c1nc(-c2ccc(Cl)cc2)cs1,6.57µM*,·,0.6%,5.6,·,119.0%
COc1ccc(CNC(=O)CCc2c(C)nc3nc(CNC(=O)OC(C)(C)C)nn3c2C)cc1,·,1.9%[46.1 µM],·,-15.0,11.5%[46.1 µM],·
C/C(=N\NC(=O)c1ccccc1[N+](=O)[O-])c1ccc(Br)s1,58.9%,-4.9%[46.1 µM],-9.2%,-14.2,1.3%,-1.6%
CCn1c(SCc2ccccc2)nc2ccccc2c1=O,·,-19.8%[46.1 µM],14.5%,?,3.1%[46.1 µM],·
CC(=O)NC(c1ccc(C(C)C)cc1)c1ccc2cccnc2c1O (stereo not drawn),228.2%,?,8.91µM*,-98.8*,?,7.38µM*
CC1OC(Oc2c(-c3cc(O)c(O)c(O)c3)oc3cc(O)cc(O)c3c2=O)C(O)C(O)C1O (stereo not drawn),-101.9%,·,6.5%,?,·,9.28µM*
SMILES,Pf growth 96h,Marburg entry inh,HCV inhibitor,HCMV antiviral,Lassa entry inh,Pf growth 48h
CCCNC(=O)C1(C)CCN(C(=O)c2ccc(F)c(Cl)c2)C1 (stereo not drawn),·,·,·,-7.2,·,·
CCOC(=O)c1cnc(SCc2nc(N)nc(Nc3ccccc3OC)n2)nc1N,-0.4%,1.6%,·,55.7,·,·
CNC(=S)N(CCc1ccccc1)Cc1cc2cc(OC)c(OC)cc2[nH]c1=O,?,?,1.0%,-18.5,-17.5%,?
O=C(Nc1ccc2c(c1)OCCO2)c1cc2sccc2n1Cc1ccc(F)cc1,10.4µM*,-8.7%,?,-30.3,-23.6%,?
CCCCCCCc1nc2sc3c(c2c(=O)n1N)CC(C)(C)OC3,-24.9%,10.9%[46.1 µM],3.2%,0.0,0.8%,-4.8%
COc1ccc(OC)c(CNC(=O)CN2N=C(c3ccc(Cl)cc3)CCC2=O)c1,·,·,·,-11.6,?,·
CCOc1ccccc1NC(=O)N1CCc2cc(S(=O)(=O)N3CCC(C)CC3)ccc21,·,28.9%[46.1 µM],·,-10.6,11.4%[46.1 µM],·
Cc1oc(-c2ccccc2Cl)nc1CS(=O)CC(=O)NCc1ccccc1Cl (stereo not drawn),?,-18.0%[46.1 µM],-13.2%,-15.4,-16.2%[46.1 µM],3.9%
CCCCCCC(=O)Nc1nc(C)c(-c2csc(Nc3ccccc3OC)n2)s1,3.7µM*,·,-13.5%,-22.2,·,?
O=C(CCCSc1ccc(Cl)cc1)Nc1cc(S(=O)(=O)N2CCOCC2)ccc1O,8.28µM*,·,11.2%,-4.9,·,?

# Assay outcomes deposited in PubChem by National Center for Advancing Translational Sciences (NCATS).
